Assay [1] can be described thus: qHTS assay to identify small molecule antagonists of the glucocorticoid receptor (GR) signaling pathway - cell viability counter screen (AID 720693). Note: nearly all actives have a fitted effect of over 55% in size. Background: Quantitative high-throughput screening tests each substance at several concentrations.
Assay [2] can be described thus: qHTS assay for identifying genotoxic compounds that show differential cytotoxicity against isogenic chicken DT40 cell lines with known DNA damage response pathways - wild type cell line (AID 743012). Note: nearly all actives have a fitted effect of over 60% in size. Note: potency is the fitted concentration of half-maximal effect. The method in brief:
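Viability by ATP luminescence (CellTiter-Glo, 30 min RT) after 40 h compound treatment at 37 C/5% CO2, using 300 parental DNA repair-proficient DT40 cells per well.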

The nature of assay [3]: qHTS assay for identifying genotoxic compounds that show differential cytotoxicity against isogenic chicken DT40 cell lines with known DNA damage response pathways - Rev3 mutant cell line (AID 743014). Note: nearly all actives have a fitted effect of over 55% in size. Note: potency is the fitted concentration of half-maximal effect.
Assay [4] in a line: qHTS assay for identifying genotoxic compounds that show differential cytotoxicity against isogenic chicken DT40 cell lines with known DNA damage response pathways - Rad54/Ku70 mutant cell line (AID 743015). Note: nearly all actives have a fitted effect of over 60% in size. Note: potency is the fitted concentration of half-maximal effect.
Assay [5] in a line: qHTS assay to identify small molecule antagonists of the androgen receptor (AR) signaling pathway using the MDA cell line - cell viability counter screen (AID 743041; note: nearly all actives have a fitted effect of over 45% in size). The method in brief: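 In this qHTS counter assay, fluorescence intensity after CellTiter-Fluor addition indicated viability of MDA-kb2 AR-luc cells given compounds and R1881 for 16 h at 37C.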
Assay [6] deals with Androgen receptor (Homo sapiens) (UniProt P10275). The assay can be described thus: qHTS assay to identify small molecule antagonists of the androgen receptor (AR) signaling pathway (AID 743035; active = well fitted inhibition curve with a large enough effect in the signal ratio in the repeat runs, not every such curve was filed as active; the % refers to the signal ratio; note: potency is the fitted concentration of half-maximal effect). The method in brief:
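Antagonist mode: AR-bla HEK293 cells co-treated with test compounds and agonist R1881 for 16 h at 37C, 5% CO2. Beta-lactamase activity read as FRET fluorescence after 2 h room-temperature substrate loading.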

Assay [7] has the same target. The assay can be described thus: qHTS assay to identify small molecule agonists of the androgen receptor (AR) signaling pathway (AID 743036; active = well fitted activation curve with a large enough effect in the signal ratio in the repeat runs, with a control signal flat, not every such curve was filed as active; the % refers to the signal ratio). The method in brief: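 AR-bla HEK293 cells, 2,000/well; 4 h preincubation 37C/5% CO2; compound (DMSO) 16 h at 37C; LiveBLAzer B/G FRET substrate 2 h RT; fluorescence intensity read-out.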
For assay [8] the target is unchanged. Put plainly: qHTS assay to identify small molecule agonists of the androgen receptor (AR) signaling pathway using the MDA cell line (AID 743040; note: nearly all actives have a fitted effect of over 20% in size). The method in brief:
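Cell-based luciferase reporter: MDA-kb2, MMTV promoter (AR + GR response elements). 16 h compound exposure at 37C; ONE-Glo, 30 min RT, luminescence.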

Assay [9] shares this target. The assay can be described thus: qHTS assay to identify small molecule antagonists of the androgen receptor (AR) signaling pathway using the MDA cell line (AID 743042; note: nearly all actives have a fitted effect of over 55% in size). The method in brief:
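MDA-kb2 cells (human breast carcinoma, stably carrying an MMTV-luciferase reporter responsive to AR and GR) were plated at 3,000 cells/well and preincubated 5 hr at 37C, then given compound plus R1881 agonist for 16 h. ONE-Glo luminescence was read.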

Assay [10] is described as follows: qHTS assay to identify small molecule antagonists of the androgen receptor (AR) signaling pathway - cell viability counter screen (AID 743033; note: nearly all actives have a fitted effect of over 45% in size).

Values joined by “and” are separate entries in the source; they are usually repeats but may differ in a detail not shown here. Identical values can stand only once. Inconclusive results are not listed. Active and inactive are the calls of the source. Unless noted, calls come from the whole dose curve; as a rule, active = well fitted curve in the direction sought with a large enough effect in the repeat runs; inconclusive = weak or mixed curves; inactive = no such curve, though single readings can be large; an effect the other way counts as inactive or inconclusive.

Sequence of Androgen receptor (Homo sapiens) (P10275 whole entry, looked up): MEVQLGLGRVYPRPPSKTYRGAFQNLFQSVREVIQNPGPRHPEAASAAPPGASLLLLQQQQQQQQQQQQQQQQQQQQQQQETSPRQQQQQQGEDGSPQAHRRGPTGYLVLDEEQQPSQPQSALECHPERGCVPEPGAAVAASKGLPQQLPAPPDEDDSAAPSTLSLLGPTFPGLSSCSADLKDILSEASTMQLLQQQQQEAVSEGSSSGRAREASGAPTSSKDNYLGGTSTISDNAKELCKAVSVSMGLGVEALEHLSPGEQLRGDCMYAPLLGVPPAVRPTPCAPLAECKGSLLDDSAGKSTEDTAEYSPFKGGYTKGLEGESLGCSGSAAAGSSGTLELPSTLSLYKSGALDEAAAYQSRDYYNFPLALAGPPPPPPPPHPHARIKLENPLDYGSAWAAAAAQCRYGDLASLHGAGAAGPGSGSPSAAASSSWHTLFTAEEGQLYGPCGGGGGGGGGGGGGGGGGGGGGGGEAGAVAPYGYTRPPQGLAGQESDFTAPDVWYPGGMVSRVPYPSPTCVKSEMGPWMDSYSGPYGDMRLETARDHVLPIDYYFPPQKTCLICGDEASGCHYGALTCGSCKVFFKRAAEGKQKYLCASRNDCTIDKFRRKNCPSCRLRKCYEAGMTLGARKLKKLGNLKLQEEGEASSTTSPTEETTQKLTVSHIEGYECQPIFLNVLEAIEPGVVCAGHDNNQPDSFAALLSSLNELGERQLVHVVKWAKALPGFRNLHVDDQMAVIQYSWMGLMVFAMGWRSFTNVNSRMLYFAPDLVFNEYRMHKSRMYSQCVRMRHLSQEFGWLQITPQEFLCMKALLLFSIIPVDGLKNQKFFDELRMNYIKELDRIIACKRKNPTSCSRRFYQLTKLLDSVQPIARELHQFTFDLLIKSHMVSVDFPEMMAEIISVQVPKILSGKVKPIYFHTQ

Turning to `Cc1ccccn1`, the Potency result in [1], in [2], in [3], in assay [4] and in assay [5] was “inactive” each time.
Turning to `CN(c1nccc(=O)[nH]1)C1CCN(c2nc3ccccc3n2Cc2ccc(F)cc2)CC1`, the Potency result in assay [1], in [2], in assay [3], in assay [4] and in assay [5] was “inactive” throughout.
As for `CCC(C)N(C)C(=O)c1cc2ccccc2c(-c2ccccc2Cl)n1` (centres undefined), the Potency result in [1], in assay [8] and in [5] was “inactive” throughout. The Potency in assay [2] is 15.7 µM (active); in [3], 14 µM (active); in [4] it was 14 µM (active); in [6], 28.2 µM (active). In assay [7], the compound was called inactive.
With `Nc1nc(N)c2nc(CNc3ccc(C(=O)N[C@@H](CCC(=O)O)C(=O)O)cc3)cnc2n1`, the Potency result in assay [1] and in [5] was “inactive” each time. Also, the Potency in [2] is 11.9 µM (active); in assay [3], 13.3 µM (active); in assay [4] it was 23.7 µM (active) and 1.4 nM (active).
`O=C(NS(=O)(=O)/C=C/c1cccs1)c1ccc(F)cc1Br`: the Potency entry in [1], in [2], in [3], in assay [4], in [8] and in assay [5] was “inactive” in each case. The Potency result in assay [9] was “inactive”. Further, the call in [7] was inactive.
On to `CC1=CC(=O)/C(=C(/C)O)C(=O)O1`, for which the Potency entry in [1], in assay [2], in [3], in [4] and in assay [5] was “inactive” throughout.
For the compound `CN(C)CC/C=C1\c2ccccc2COc2ccccc21`, the Potency entry in assay [1], in assay [8], in assay [5] and in assay [9] was “inactive” in each case. In addition, the Potency in [2] is 29.8 µM (active); in assay [3] it was 26.6 µM (active); in [4], 29.8 µM (active). For the same compound, in [7], the compound was called inactive.
On to `CC(C)(C)c1cc(CO)cc(C(C)(C)C)c1O`, for which the Potency result in [1] and in assay [5] was “inactive” in each case. The Potency in assay [2] was 31.2 µM (active); in assay [3], 27.8 µM (active); in assay [4], 22.1 µM (active).
As to `NCCCOCCOCCOCCCN`, the Potency result in [1] and in assay [10] was “inactive” in each case. Further, the Potency in assay [2] is 5.45 µM (active); in assay [3] it was 10.9 µM (active).
For the compound `Cl/C(=C\n1cncn1)c1ccc(Cl)cc1Cl`, the Potency result in assay [1], in assay [2], in assay [3] and in assay [10] was “inactive” each time.
On to `N#CCCNCCC#N`, for which the Potency result in assay [1], in [2], in assay [3], in assay [4] and in assay [5] was “inactive” each time.
For the compound `CCOc1ccc2[nH]cc(C(=O)NCc3ccccc3)c(=O)c2n1`, the Potency entry in assay [1] and in [5] was “inactive” in each case. Further, the Potency is 43.3 µM (active) in assay [2], 48.6 µM (active) in assay [3] and 24.3 µM (active) in [4].
With `O=[N+]([O-])c1cc[n+]([O-])cc1`, the Potency result in [1], in assay [3], in assay [4], in [8], in assay [5] and in assay [9] was “inactive” throughout. For the same compound, the Potency in assay [2] was 15.4 µM (active).
In the case of `CC(C)=CCCC(C)CC=O` (centres undefined), the Potency result in assay [1], in assay [2], in assay [3], in assay [4], in assay [10] and in assay [5] was “inactive” in each case.
As for `CC(=O)SCc1ccco1`, the Potency result in assay [1], in assay [2], in [3], in [4], in [6] and in [8] was “inactive” throughout. The Potency result in assay [5] and in [9] was “inactive” in each case. In assay [7], the compound was classed as inactive.
As for `NC1CCN(c2nc3c(cc2F)c(=O)c(C(=O)O)cn3-c2ccc(F)cc2F)C1` (centres undefined), the Potency entry in [1] and in assay [5] was “inactive” each time. For the same compound, the Potency in [2] was 10.6 µM (active); in assay [3], 13.3 µM (active); in assay [4], 18.8 µM (active).
As for `Cn1sccc1=O`, the Potency entry in assay [1] and in assay [5] was “inactive” in each case. The Potency in assay [2] is 2.43 µM (active); in assay [3], 3.06 µM (active); in assay [4] it was 4.86 µM (active).
With `CCCCCCCC/C=C\CCCCCCCC(N)=O`, the Potency result in assay [1], in assay [2], in [3], in assay [4], in assay [6] and in [8] was “inactive” each time. Further, the Potency entry in [5] and in [9] was “inactive” in each case. In addition, the call in [7] was inactive.
With `Cc1ncsc1CCO`, the Potency entry in assay [1], in assay [2], in assay [3], in [4] and in assay [5] was “inactive” each time.
Consider `CNS(=O)(=O)Cc1ccc2[nH]cc(CCN(C)C)c2c1`, for which the Potency result in [1], in [2], in assay [3], in assay [4] and in [5] was “inactive” each time.
Regarding `N#Cc1c(F)cccc1F`, the Potency result in [1], in [2], in assay [3], in assay [4] and in assay [5] was “inactive” in each case.
For the compound `NC(N)=N/N=C/c1c(Cl)cccc1Cl`, the Potency result in [1] and in assay [8] was “inactive” in each case. Further, the Potency in [2] is 11.9 µM (active); in assay [3] it was 23.7 µM (active); in assay [4] it was 21.1 µM (active).
With `CC(C)CC=O`, the Potency result in assay [1], in assay [2], in assay [3], in [4] and in assay [5] was “inactive” in each case.
On to `CCCOc1ccc2nc(NC(=O)OC)[nH]c2c1`, for which the Potency result in assay [1], in assay [10], in assay [8], in assay [5] and in assay [9] was “inactive” throughout. Also, the Potency in assay [2] and in [3] was 0.237 µM (active) throughout.
As for `O=C(C(=O)c1ccc(Br)cc1)c1ccc(Br)cc1`, the Potency entry in assay [1], in assay [2], in [3], in assay [4], in assay [6] and in [8] was “inactive” throughout. Further, the Potency result in assay [5] and in [9] was “inactive” in each case. The outcome in assay [7] was inactive.
`CC(C(=O)O)c1ccc(C(=O)c2ccccc2)s1` (centres undefined): the Potency entry in assay [1], in assay [2], in assay [3], in assay [4], in assay [6] and in [8] was “inactive” throughout. In addition, the Potency result in [5] and in [9] was “inactive” in each case.
Regarding `CC(=O)c1ccc2c(c1)[C@H](NC(=O)c1ccc(F)cc1)[C@@H](O)C(C)(C)O2`, the Potency entry in assay [1], in [2], in [3], in [4], in [10] and in assay [5] was “inactive” throughout.
As for `CCCCCCCCCCCCCCC1CO1` (centres undefined), the Potency entry in assay [1], in [2], in [3] and in assay [5] was “inactive” throughout.
On to `NCCCN(CCO)CCO`, for which the Potency result in assay [1], in [2], in [3], in assay [8], in assay [5] and in [9] was “inactive” throughout. Besides, the compound was called inactive in assay [7].
Turning to `CC(C)NCC(O)c1cc(O)cc(O)c1` (centres undefined), the Potency result in assay [1], in assay [2], in assay [3], in [10] and in assay [5] was “inactive” each time.
Take `CC(=O)[C@@]1(O)CC[C@H]2[C@@H]3C[C@H](C)C4=CC(=O)CC[C@]4(C)[C@H]3CC[C@@]21C`: the Potency entry in assay [1], in assay [10] and in assay [5] was “inactive” throughout. For the same compound, the Potency in assay [2] is 16.8 µM (active); in assay [3] it was 11.9 µM (active).
With `CC(C)c1ccccc1C(C)C`, the Potency result in assay [1], in [2], in [3], in assay [10] and in assay [5] was “inactive” throughout.

For the origin of these results see PubChem BioAssay (Tox21).
